Screening results from PubChem.
A selection: hits, their analogues and other compounds. The true share with any hit is near 1.3%.
eLon inh: inhibitors of E. coli Lon protease; P0A9M0; AID 602123; purified E. coli Lon protease, fluorescence polarization; inhibition, % at 7.94 µM; 0.42% of 360,000 active; in the data active = inhibition above about 13%, passing the limit was not always enough
GLD-1 TGE inh: GLD-1-TGE RNA interaction inhibition (C. elegans) | inhibition, % at 5.96 µM | purified GLD-1 + fluorescein TGE RNA, fluorescence polarization | 0.44% of 320,000 active | AID 2280;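 active = percent inhibition above a per-plate cutoff, the plate mean of test compounds plus 3 SD, cut at about 30% in these data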
Bcl-xL primary: inhibitors of human Bcl-xL; Q07817; GST-Bcl-xL / FITC-Bim BH3 peptide fluorescence polarization; inhibition, % at 10.9 µM; 0.7% of 320,000 active; AID 2129;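 active = inhibition above the mean of all tested compounds plus 3 SD, cutoff set per campaign, cut at about 30% in these data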;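 note: inhibitors lower millipolarization by displacing the labeled peptide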
LANA DNA inh: blocks KSHV LANA C-terminal domain binding to DNA. MBP-C-LANA/FAM-LBS DNA binding, fluorescence polarization. inhibition, % at 9 µM. 0.078% of 340,000 active;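 active = highest replicate inhibition at or above 60% at 9 µM, even if other replicates fall short; inactive = all replicates below 60% inhibition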
MCL1 BIM primary: inhibitors of human MCL1 binding to BIM-BH3 peptide; Q07820; GST-MCL1 / FITC-Bim-BH3 fluorescence polarization; inhibition, % at 10.9 µM; 0.68% of 320,000 active;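 active = inhibition above the mean inhibition of all tested compounds plus 3 SD, set per campaign, cut at about 40% in these data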;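 note: higher means more loss of mP so more displacement of Bim peptide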
Keap1 Nrf2 FP: inhibitors of human Keap1-Nrf2 protein-protein interaction. Keap1 Kelch-Nrf2 peptide fluorescence polarization, 1536-well. inhibition, % at 9.4 µM. 0.15% of 340,000 active. AID 504523; in the data active = inhibition above about 12%;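 note: human Keap1 Kelch domain with fluorescein labeled Nrf2 9mer peptide probe; higher means more block of Keap1 binding to Nrf2 peptide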
Bcl-xL conf: counter-screen for MCL1 inhibitors: confirmation of human Bcl-xL inhibitors; shares compounds with MCL1 BIM primary; GST-Bcl-xL / FITC-Bim BH3 peptide FP binding; inhibition, % at 10.9 µM; 54% of 1,700 active;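 active = inhibition above a cutoff equal to the mean inhibition of all tested compounds plus 3 SD, cut at about 30% in these data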
MCL1 BIM confirm: MCL1-BIM-BH3 interaction inhibition, confirmation; AID 2168; GST-MCL1 / FITC-Bim-BH3 fluorescence polarization; inhibition, % at 10.9 µM; 61% of 1,700 active; shares compounds with MCL1 BIM primary;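 active = inhibition above the average of all tested compounds plus 3 SD, cut at about 40% in these data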
GLD1 RNA confirm: GLD-1 TGE RNA interaction inhibition, confirmation; inhibition, % at 5.96 µM; shares compounds with GLD-1 TGE inh; 10% of 550 active; GLD-1/FL-TGE RNA fluorescence polarization, biochemical;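 active = average inhibition across triplicates above the hit cutoff set in the primary screen, cut at about 32% in these data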
Large screens that a line does not name were inactive (follow-up assays come after a bar, where shown).

CNC(=O)COC(=O)c1cc(-c2ccco2)nc2ccccc12	GLD-1 TGE inh 57, Bcl-xL primary 96, MCL1 BIM primary 121 | Bcl-xL conf 38 | MCL1 BIM confirm 76 | GLD1 RNA confirm inactive
C[C@H](NC(=O)C1CC(=O)N(c2ccc3c(c2)OCO3)C1)C(=O)NC1CCCC1 (stereo partly specified)	none
c1ccc(-c2nnc(CN3CCCc4ccccc43)o2)cc1	Bcl-xL primary 65, MCL1 BIM primary 72 | Bcl-xL conf 46 | MCL1 BIM confirm 68
Cc1cccc(-n2c(SCc3cc(=O)n4ccsc4n3)nc3ccccc32)c1	GLD-1 TGE inh 43, Bcl-xL primary 73, MCL1 BIM primary 67 | Bcl-xL conf 63 | MCL1 BIM confirm 89 | GLD1 RNA confirm inactive
Cc1onc(-c2c(Cl)cccc2Cl)c1C(=O)c1c[nH]c(C(=O)NCC2CCCO2)c1 (stereo unspecified)	none
COc1ccc(NC(=O)c2ccc(-c3ccc(C(C)=O)cc3)o2)cn1	GLD-1 TGE inh 57, Bcl-xL primary 69, MCL1 BIM primary 60 | Bcl-xL conf 55 | MCL1 BIM confirm 65 | GLD1 RNA confirm 45
O=S(=O)(c1cccc2cccnc12)N1CCCCC1	none
CC(C)[C@H](NC(=O)C1CC(=O)N(c2ccc3c(c2)OCO3)C1)C(=O)NC1CCCC1 (stereo partly specified)	GLD-1 TGE inh 43, Bcl-xL primary 55, MCL1 BIM primary 54 | Bcl-xL conf 37 | MCL1 BIM confirm 65 | GLD1 RNA confirm inactive
COc1ccc2c(c1)c(=O)c(C(=O)c1ccc(F)cc1)cn2CC(=O)Nc1ccc(F)cc1	GLD-1 TGE inh 69, Bcl-xL primary 75, MCL1 BIM primary 71 | Bcl-xL conf inactive | MCL1 BIM confirm inactive | GLD1 RNA confirm inactive
CC1(C)CC(=O)C2=C(C1)Nc1ccccc1S2	GLD-1 TGE inh 49, Bcl-xL primary 56, MCL1 BIM primary 59 | Bcl-xL conf 56 | MCL1 BIM confirm 62 | GLD1 RNA confirm inactive
COc1ccc2[nH]c(C)c(CCN(Cc3cccs3)C(=S)Nc3ccc(F)cc3)c2c1	GLD-1 TGE inh 49, Bcl-xL primary 73, MCL1 BIM primary 75 | Bcl-xL conf 41 | MCL1 BIM confirm 52 | GLD1 RNA confirm inactive
Cc1cc(C(=O)NNC(=O)C(C)NS(=O)(=O)c2ccccc2F)c(C)o1 (stereo unspecified)	none (no result: Bcl-xL primary, MCL1 BIM primary)
Cc1nnc(SCC2=C(C(=O)O)N3C(=O)C(NC(=O)Cn4nc(C(F)F)cc4C)C3SC2)s1 (stereo unspecified)	none
N#Cc1ccsc1NC(=O)CN1C(=O)NC2(CCCC2)C1=O	GLD-1 TGE inh 54, Bcl-xL primary 66, MCL1 BIM primary 71 | Bcl-xL conf 59 | MCL1 BIM confirm 94 | GLD1 RNA confirm inactive
O=C(CN1CCSC1=O)N1CCN(S(=O)(=O)c2ccc(Cl)cc2)CC1	none
Cc1ccc2[nH]c(=O)c3cc(C(=O)NCC4CCCO4)sc3c2c1 (stereo unspecified)	none
O=C1CC(/C=C/c2ccccn2)=Nc2ccccc2N1	GLD-1 TGE inh 32, Bcl-xL primary 56, MCL1 BIM primary 53 | Bcl-xL conf inactive | MCL1 BIM confirm inactive | GLD1 RNA confirm inactive
CCN(CC)S(=O)(=O)c1ccc(OC)c(NC(=O)/C=C/c2ccco2)c1	none
OCCC1CN(Cc2cccc3nccnc23)CCN1Cc1ccc(F)cc1 (stereo unspecified)	GLD-1 TGE inh 46, Bcl-xL primary 60, MCL1 BIM primary 60 | Bcl-xL conf inactive | MCL1 BIM confirm inactive | GLD1 RNA confirm inactive
CCOC(=O)C1=C(C)OC(N)=C(C#N)C1c1cc2c(cc1[N+](=O)[O-])OCO2 (stereo unspecified)	GLD-1 TGE inh 38, Bcl-xL primary 36, MCL1 BIM primary 44 | Bcl-xL conf 49 | MCL1 BIM confirm 73 | GLD1 RNA confirm inactive
CCOc1ccc(N=C/C=C/c2ccccc2)c(O)c1	GLD-1 TGE inh 72, Bcl-xL primary 84, MCL1 BIM primary 87 | Bcl-xL conf inactive | MCL1 BIM confirm inactive | GLD1 RNA confirm inactive
COc1ccc(NC(=O)Nc2cc(C)cc(C)c2)cn1	GLD-1 TGE inh 48, Bcl-xL primary 58, MCL1 BIM primary 58 | Bcl-xL conf 62 | MCL1 BIM confirm 79 | GLD1 RNA confirm 43
CCOC(=O)CC(=O)CSc1nc(-c2cccnc2)cc(C)c1C#N	GLD-1 TGE inh 36, Bcl-xL primary 61, MCL1 BIM primary 62 | Bcl-xL conf inactive | MCL1 BIM confirm inactive | GLD1 RNA confirm inactive
Cc1nc(SCC(=O)Nc2c(C)n(C)n(-c3ccccc3)c2=O)[nH]c(=O)c1Cc1ccccc1	GLD-1 TGE inh 47, Bcl-xL primary 55, MCL1 BIM primary 71 | Bcl-xL conf inactive | MCL1 BIM confirm inactive | GLD1 RNA confirm inactive
Cc1ccc[n+](CC(=O)c2ccc(Br)cc2)c1	none (no result: GLD-1 TGE inh, Bcl-xL primary, MCL1 BIM primary)
Nc1nn(S(=O)(=O)c2ccccc2)cc1-c1ccc([N+](=O)[O-])cc1	none
Cc1cccc(C)c1N1C(=O)[C@@H]2C(c3ccccc3Cl)=NO[C@@H]2C1=O	none
CSc1nc2nc3c(cc2c(=O)n1-c1ccccc1C)COC(C)(C)C3	GLD-1 TGE inh 46, Bcl-xL primary 57, MCL1 BIM primary 59 | Bcl-xL conf inactive | MCL1 BIM confirm inactive | GLD1 RNA confirm inactive
CC(C)[C@H](NC(=O)c1ccccc1F)C(=O)NNC(=O)c1cccs1	none (no result: Bcl-xL primary, MCL1 BIM primary)
O=C(Cc1ccccc1F)Nc1nc2ccccc2[nH]1	none (no result: LANA DNA inh, Keap1 Nrf2 FP)
CCCOc1ccc(C2C3=C(CCCC3=O)N(CC(=O)O)C3=C2C(=O)CCC3)cc1OCC	GLD-1 TGE inh 33, Bcl-xL primary 81, MCL1 BIM primary 101 | Bcl-xL conf inactive | MCL1 BIM confirm inactive | GLD1 RNA confirm inactive
Cc1cc(C)cc(NC(=S)N2CCC(NC(=O)c3ccco3)CC2)c1	none
CNc1nc2cc([N+](=O)[O-])c([N+](=O)[O-])cc2nc1NC	GLD-1 TGE inh 98, Bcl-xL primary 90, MCL1 BIM primary 98 | Bcl-xL conf inactive | MCL1 BIM confirm inactive | GLD1 RNA confirm inactive
CC(C)NC(=O)c1ccc(N(Cc2ccc(Cl)cc2)S(C)(=O)=O)cc1	none
O=C(O)/C=C/C(=O)N1CCN(c2cccc(Cl)c2)CC1	none
Cc1csc(SCc2c(C(=O)O)oc3ccccc23)n1	GLD-1 TGE inh 62, Bcl-xL primary 107, MCL1 BIM primary 125 | Bcl-xL conf inactive | MCL1 BIM confirm inactive | GLD1 RNA confirm inactive
